FLuc counter – inhibits or activates purified firefly luciferase, miR-21 counter-screen | P08659 | purified FLuc, Km substrates, luminescence inhibition | Potency, µM (series often up to 57.5 µM), for the others: at the highest dose activity change, negative = inhibition, most hits filed as inhibitors | 360,000 compounds, 6.9% hits | AID 588342;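 note: plate controls were vehicle for no effect and reference inhibitor for full effect; nearly all actives have a fitted effect of over 55% in size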
Target sequence (P08659 whole entry, looked up): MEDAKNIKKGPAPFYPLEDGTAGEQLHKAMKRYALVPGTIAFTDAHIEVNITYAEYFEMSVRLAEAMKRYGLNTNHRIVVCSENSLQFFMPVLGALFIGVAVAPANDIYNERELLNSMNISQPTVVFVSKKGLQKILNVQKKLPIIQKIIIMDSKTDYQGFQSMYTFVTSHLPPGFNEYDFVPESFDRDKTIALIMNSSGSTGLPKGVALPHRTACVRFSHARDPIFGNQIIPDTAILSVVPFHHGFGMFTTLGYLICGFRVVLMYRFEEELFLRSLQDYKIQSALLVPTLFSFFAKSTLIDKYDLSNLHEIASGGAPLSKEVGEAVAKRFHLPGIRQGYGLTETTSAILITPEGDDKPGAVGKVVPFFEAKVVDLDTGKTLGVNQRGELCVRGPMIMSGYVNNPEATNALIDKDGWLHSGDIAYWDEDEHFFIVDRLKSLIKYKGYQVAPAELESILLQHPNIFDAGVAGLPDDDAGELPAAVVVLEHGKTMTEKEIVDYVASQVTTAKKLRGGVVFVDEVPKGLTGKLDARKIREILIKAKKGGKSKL
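Biochemical qHTS of compounds, final roughly 60 µM downward over six points, against 10 nM purified firefly luciferase using Km concentrations of substrates (10 uM D-luciferin, 10 uM ATP) in Tris acetate pH 7.5 buffer; luminescence output.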
NPC1 prom act – NPC1 promoter activation; Potency, µM (titrated, usually from 9.22 µM), inactives show at the highest dose activation, hits mostly activators; 320,000 compounds, 2.4% hits; AID 485313; Huh7 NPC1 promoter luciferase reporter, 24 h; note: % of control where 0% means no effect; nearly all actives have a fitted effect of over 60% in size
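Stable NPC1-promoter luciferase Huh7 line; cpd (DMSO) 24 h, 37 °C, 5% CO2; Amplite luciferase reagent 10 min RT; luminescence readout. qHTS format.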
ELG1 genotoxic – induces genotoxicity in HEK293T cells with luciferase-tagged ELG1; HEK293T ELG1-luciferase reporter, luminescence, 16 h; Potency, µM (top dose mostly 46 µM), for inactives: top-dose activity change, positive = activation, actives largely listed as activators; 330,000 compounds, 1.3% hits; note: % of control where 0% means no effect; nearly all actives have a fitted effect of over 60% in size
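HEK293T cells expressing luciferase-tagged ELG1 were exposed to compound or DMSO vehicle for 16 hr at 37 °C and 5% CO2. Luciferase activity was then measured with ONE-Glo after 30 min at room temperature.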
Rab9 prom act – activators of Rab9 promoter; Huh7 Rab9 promoter-luciferase reporter, luminescence, 24 h; Potency, µM (doses to about 9.22 µM), without a hit: at the highest dose activation, negative = inhibition, most hits filed as activators; 320,000 compounds, 2.8% hits; note: % of control where 0% means no effect; nearly all actives have a fitted effect of over 60% in size
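Luminescence read-out: Huh7 cells stably expressing Rab9-luciferase, treated 24 h with compound at 37 °C, then lysed with luciferase reagent for 10 min at ambient before reading.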
SMN2 splice up – enhancers of SMN2 splice variant expression | Potency, µM (doses to about 46.1 µM), inactives show at the top dose activity change, positive = activation, actives largely listed as activators | HEK293 SMN2-luciferase splicing reporter, luminescence, 30-36 h | 210,000 compounds, 2.8% hits; note: % of control where 0% means no effect; nearly all actives have a fitted effect of over 55% in size
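HEK293 cells carry an SMN2 minigene-luciferase reporter in which exon 7 inclusion puts luciferase in frame. Cells were seeded at 2000 cells/well, attached for 10-12 hours, then exposed to compounds for 30-36 hours at 37C before ONE-Glo luminescence.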
ELG1 DNA repair – ELG1-dependent DNA repair inhibition | HEK293T ELG1-luciferase reporter, luminescence, 16 h; DNA damage induced by 5-fluorouridine | Potency, µM (series often up to 46.1 µM), inactives show top-dose activity change, negative = inhibition, hits mostly inhibitors | 330,000 compounds, 2.3% hits; note: % is set by controls: 0 for no effect and ±100 for the full control effect; nearly all actives have a fitted effect of over 55% in size
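5-Fluorouridine DNA damage + compound/DMSO, 2,000 cells/well, 16 h, 37 °C/5% CO2. ONE-Glo, 30 min RT, luminescence. Readout = decrease in reporter signal.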
* = called active by the depositor; [ ] = another dose, or the depositor's remark. This is a sample that favours compounds with a hit; in the whole collection about 9.2% have one here. Calls come from the whole dose curve; as a rule, active = well fitted curve in the direction sought with a large enough effect; inconclusive = small, poorly fitted or top-dose-only effect, or another doubt; inactive = no such curve, though single readings can be large; an effect the other way counts as inactive or inconclusive. Potency is the fitted concentration of half-maximal effect.

For COc1ccc(/C=C2\SC(=S)N(c3cccnc3)C2=O)cc1 the results were FLuc counter 6.2%, NPC1 prom act 3.0%, ELG1 genotoxic 3.9%, Rab9 prom act 3.0% and ELG1 DNA repair 0.6%.
`Cc1c(C(=O)Nc2ccncc2)oc2ccccc12` gave FLuc counter 19µM*, NPC1 prom act 15.5%, ELG1 genotoxic inconclusive, Rab9 prom act 14.0%, SMN2 splice up -23.8% and ELG1 DNA repair inconclusive.
For COc1ccc(-c2nc(-c3cccs3)c(-c3cccs3)[nH]2)cc1O the results were FLuc counter 16.9µM*, NPC1 prom act 1.2%, ELG1 genotoxic -14.6%, Rab9 prom act -2.4%, SMN2 splice up 27.4% and ELG1 DNA repair inconclusive.
Screening Cc1cccc(N2CCN(C(c3ccccc3)c3nnc(-c4ccccc4F)o3)CC2)c1C (stereo not given) returned FLuc counter inconclusive and SMN2 splice up -2.6%.
For CCc1ccc(NC(=O)/C(C#N)=C/c2cc3ccc(C)cc3nc2N2CCOCC2)cc1 the results were FLuc counter -1.3%, NPC1 prom act -2.2%, ELG1 genotoxic 5.8%, Rab9 prom act -6.1%, SMN2 splice up -28.1% and ELG1 DNA repair -13.2%.
For O=C(OCCN=C1NS(=O)(=O)c2ccccc21)c1ccccc1F the results were FLuc counter -2.0%, NPC1 prom act -1.4%, ELG1 genotoxic -0.7%, Rab9 prom act -0.1% and ELG1 DNA repair -6.4%.
Screening CCOC(=O)c1ccc(NC(=O)C2C3CCCCC32)cc1 (stereo not given) returned FLuc counter 15.1µM*, NPC1 prom act inconclusive, ELG1 genotoxic 22.8%, Rab9 prom act inconclusive and ELG1 DNA repair inconclusive.
Cc1nc(C/C(=N\N)c2ccc(O)cc2O)cs1 was read as FLuc counter 0.5%, NPC1 prom act 9.7%, ELG1 genotoxic 3.3%, Rab9 prom act 0.3%, SMN2 splice up 16.9% and ELG1 DNA repair -7.7%.
`O=C(CN1C(=O)c2ccccc2S1(=O)=O)c1ccc2c(c1)OCCCO2` gave FLuc counter 2.13µM*, NPC1 prom act -40.5%, ELG1 genotoxic -14.8%, Rab9 prom act -53.8% and ELG1 DNA repair 1.03µM*.
COc1cccc(OC)c1C(=O)Nc1cccc(-c2nc3cc(C)cc(C)c3o2)c1 was read as FLuc counter inconclusive and SMN2 splice up 4.4%.
`Cc1ccc([C@@]2(C)CC/C(=N/N=C3\CC[C@](C)(c4ccc(C)c(C)c4)c4cc(C)c(C)cc43)c3cc(C)c(C)cc32)cc1C` gave SMN2 splice up -9.3%[9.22 µM].
`NS(=O)(=O)c1ccc(NC(=O)CSc2nc(Nc3ccccc3)nc(N3CCOCC3)n2)cc1` gave FLuc counter -3.2%, NPC1 prom act -0.6%, ELG1 genotoxic -0.7%, Rab9 prom act -2.0% and ELG1 DNA repair inconclusive.
For Cc1sc(NC(=O)c2ccccc2)c(C#N)c1-c1ccccc1 the results were FLuc counter 2.39µM*, NPC1 prom act 2.82µM*, ELG1 genotoxic inconclusive, Rab9 prom act 1.58µM*, SMN2 splice up 8.91µM* and ELG1 DNA repair inconclusive.
Screening O=C(Nc1ccc(N2CCOCC2)cc1)c1ccc2ncsc2c1 returned ELG1 genotoxic 19.0% and ELG1 DNA repair inconclusive.
c1ccc(-c2onc3cc4c(cc23)OCCO4)cc1 was read as FLuc counter -10.4%[2.3 µM], NPC1 prom act inconclusive, ELG1 genotoxic inconclusive, Rab9 prom act 3.16µM*, SMN2 splice up 35.5µM* and ELG1 DNA repair inconclusive.
